Data on 14 molecules can be found in PubChem BioAssay.

Experiment [1] is described as follows: modulators of MEP2-GFP levels in yeast, primary screen, S. cerevisiae, multiplex flow cytometry (AID 1867;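 active means GFP response, as percent of the DMSO control, above the screen-wide mean plus 3 SD, about 139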;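 further: median GFP channel fluorescence of barcode-gated MEP2-GFP cells measured by flow cytometry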). The settings on record: S. cerevisiae MEP2-GFP strain, 3 h, at 10 µM, stronger effect = higher value. On the technique in general: A flow cytometer gives signals particle by particle.
The nature of experiment [2]: modulators of MEP2-GFP levels in yeast, confirmation, S. cerevisiae, flow cytometry GFP, cherry picks (AID 2272).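 Further: ratio of well signal to plate DMSO mean so 100% equals DMSO level.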 To be noted: S. cerevisiae MEP2-GFP strain, 3 h, at 10 µM, stronger effect = higher value.
Experiment [3] in a line: AGP1-GFP expression modulators, hit retest, confirmation, cell-based, flow cytometry, S. cerevisiae, cherry picks (AID 2273;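 active means GFP response above 150% of the DMSO level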;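 further: median GFP channel fluorescence over the whole cell population gate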). To be noted: S. cerevisiae AGP1-GFP strain, 3 h, at 10 µM.

Values without a mark were called inactive.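 How the source made its calls, unless noted: active means GFP response above 150% of the DMSO control; inconclusive means Fewer than 70 cells counted for a yeast strain; inactive means the rest.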 Results filed as inconclusive are left out.

As for `Fc1ccc(C(OCCN2CCCC2)c2ccc(Br)cc2)cc1` (stereo unspecified), the GFP response vs DMSO in experiment [1] is 98.5%.
On the same count and under the same terms, the same measure for `O=C1C=Cc2ccccc2C1=O`: 116%.
Regarding `Cc1cc(C=C2C(=O)N(C)C(=S)N(C)C2=O)c(C)n1-c1ccncc1`, the GFP response vs DMSO in experiment [2] was 113%. Further, the GFP response, % of DMSO in experiment [3] was 100%.
The matching figures for `O=C(O)c1[nH]c(=O)[nH]c(=O)c1F`: 101% and 102%.
In the same order, the values of `CN1C(=O)NC(=O)/C(=C\C=C\c2ccccc2[N+](=O)[O-])C1=O` are 105% and 108%.
In the same order, the values of `CCN1C(=O)NC(=O)/C(=C\c2cn(CC(=O)N3CCCC3)c3ccccc23)C1=O` are 106% and 102%.
`CCC(C)N1C(=O)/C(=C\c2cnc(N(C)C)nc2)C(=O)NC1=S` (stereo unspecified): the GFP response vs DMSO in experiment [2] was 104%. The GFP response, % of DMSO in experiment [3] is 97.2%.
In the same order, the values of `O=C(O)c1nn(Cc2ccc(Cl)cc2Cl)c2ccccc12` are 100% and 99.2%.
In the same order, the values of `COc1ccc(N2C(=O)/C(=C/c3ccco3)C(=O)NC2=S)cc1` are 100% and 100%.
The matching figures for `O=C1NC(=S)N(c2ccccc2)C(=O)/C1=C/c1ccco1`: 122% and 103%.
Turning to `CC1(C)OC(c2ccccc2)=C/C(=C/C=C2C(=O)NC(=S)NC2=O)O1`, the GFP response vs DMSO in experiment [2] is 145%. The GFP response, % of DMSO in experiment [3] is 92.3%.
`C[C@]12CCC(=O)C(O)=C1CC[C@@H]1[C@@H]2CC[C@]2(C)C(=O)CC[C@@H]12`: the GFP response vs DMSO in experiment [2] is 102%. Also, the GFP response, % of DMSO in experiment [3] is 101%.
Take `O=C1/C(=C\c2ccc(Cl)c(Cl)c2)N2CCC1CC2`: the GFP response vs DMSO in experiment [2] is 92.6%. Also, the GFP response, % of DMSO in experiment [3] was 95.5%.
The matching figures for `CN1C(=O)C(=Cc2ccc(Sc3ccccc3)o2)C(=O)N(C)C1=S`: 106% and 99.3%.
